# Measurements as given in PubChem BioAssay AID504452 (The Scripps Research Institute Molecular Screening Center, 2011).
# Active and inactive are the calls of the source. No stated cut-off is given here; in the data, active means activation above about 85%; inactive means the rest.
# Target: Peroxisome proliferator-activated receptor gamma (Homo sapiens) (UniProt P37231)
# Assay: PPARg partial agonist activation, primary screen, cell-based, luciferase reporter, luminescence (AID 504452);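 further: Cos-1 cells carrying PPARgamma and a response element luciferase reporter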
# Settings: at 5 µM, stronger effect = higher value; activation (% of full agonist control): measured here: relative to full agonist control
# Peroxisome proliferator-activated receptor gamma (Homo sapiens), sequence (P37231 whole entry, looked up): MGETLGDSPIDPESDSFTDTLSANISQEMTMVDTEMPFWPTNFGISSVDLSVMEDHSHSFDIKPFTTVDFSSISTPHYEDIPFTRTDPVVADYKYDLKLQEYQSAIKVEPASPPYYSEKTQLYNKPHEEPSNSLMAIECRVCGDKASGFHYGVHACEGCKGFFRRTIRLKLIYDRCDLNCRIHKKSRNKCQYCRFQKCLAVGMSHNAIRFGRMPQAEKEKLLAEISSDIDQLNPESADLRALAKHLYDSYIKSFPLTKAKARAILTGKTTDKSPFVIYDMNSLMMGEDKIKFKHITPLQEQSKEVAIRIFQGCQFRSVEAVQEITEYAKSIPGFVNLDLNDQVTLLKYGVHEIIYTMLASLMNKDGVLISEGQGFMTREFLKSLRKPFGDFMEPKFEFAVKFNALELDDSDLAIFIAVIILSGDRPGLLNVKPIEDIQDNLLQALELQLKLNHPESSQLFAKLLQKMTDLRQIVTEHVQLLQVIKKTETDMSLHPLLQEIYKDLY
SMILES,activation (% of full agonist control) [%],activation (% of partial agonist control)
CC(=O)Nc1cc(C(=O)N2CCC3(CC2)OCCO3)ccc1Sc1ccc(F)cc1,37.4,82.7% (inactive)
O=C(O)COc1ccccc1/C=C1\C(=O)NC(=O)N(CCC2=CCCCC2)C1=O,33.7,74.6% (inactive)
